The results in this text go back to PubChem BioAssay (NCATS).

Structures are written as SMILES. Values joined by “and” are separate entries in the source; they are usually repeats but may differ in a detail not shown here. Equal entries are not always repeated. Results filed as inconclusive are left out. Entries that show only a call come without a potency. Active and inactive are the calls of the source. Calls follow the shape of the dose curve; as a rule, active = well fitted inhibition curve with a large enough effect; inconclusive = small, poorly fitted or top-dose-only effect; inactive = flat fitted curve, though single readings scatter.
Potency is read from the fitted curve at half-maximal effect.

The test system of the assay is Zika virus NS2B-NS3 protease. The experiment in a line: Primary screen GU AMC qHTS for Zika virus inhibitors (AID 1347154). Also: nearly all actives have a fitted effect of over 70% in size. The note with it: Zika NS2B-NS3 unlinked protease, AMC fluorogenic substrate; series mostly up to 54.1 µM. An excerpt: Avindra Nath, Ph.D., National Institute of Neurological Disorders and Stroke (NINDS), Bethesda, MD
Radhakrishnan Padmanabhan, Ph.D., Georgetown University (GU), Washington D.C.
Zika Virus causes congenital defects, including microcephaly and is associated with Guillain-Barre syndrome, eningoencephalitis and myelitis in infected adult. […] Using a target-based approach, we hope to establish a screening paradigm to uncover novel, cell-active NS2B-NS3 protease (Zika Virus) specific inhibitors from NCATS' collection of small molecules using qHTS.
Early Translation Branch (ETB)
National Center for Advancing Translational Sciences (NCATS), Rockville, MD
National Institute of Health (NIH), Bethesda, Maryland
Padmanabhan lab provided the NS2B hydrophilic domain and NS3 protease domain in a noncovalent complex used for the unlinked assay. Control compound aprotinin is obtained from Thermo Scientific (#78432; Waltham, Massachusetts). NS2B-NS3 AMC substrate (Bz-Nle-Lys-Arg-Arg-AMC; Nle-KRR-AMC) purchased from Bachem (#I-1995; Torrance, CA). Ac-VKTGKR-AMC purchased from Genscript or Bachem, Ac-FAAGKR-AMC purchased from Genscript, Ac-GLVKRR-AMC purchased from Genscript, Ac-LKKR-AMC purchased from Genscript.
GU AMC unlinked NS2B-NS3 protease qHTS protocol
Briefly, 3 microL of Zika virus unlinked NS2B-NS3 protease (25 nM for linked final concentration), in assay buffer (10 mM Tris-HCl pH 8.0 with 0.01% Tween 20) was dispensed into a 1,536-well solid-bottom black plate (Greiner Bio One, Monroe, NC). […] Plates were then read immediately on a ViewLux High-throughput CCD imager (PerkinElmer, Waltham, MA) equipped with standard UV fluorescence optics (340(30) nm excitation, 450(20) nm emission) then incubated (room temperature, protected from light) for 15 minutes (~20% conversion). The change in fluorescence intensity over the 15-minute reaction period was normalized against no-inhibitor and no-enzyme controls and the resulting percent inhibition data were fitted to a 4-parameter Hill equation. Aprotinin was used as the intraplate control.
In general terms: In qHTS, concentration-response curves come from the screen itself.
As to `O=C(CS(=O)Cc1ccco1)NCC=CCOc1cc(CN2CCCCC2)ccn1` (stereo not given), the Potency result was “inactive”. Turning to `N=C(N=C(N)N)N1CCOCC1`, the Potency result is “inactive”. The value for `COc1cc2nc(N3CCN(C(=O)C4CCCO4)CC3)nc(N)c2cc1OC` (stereo not given) was 31.6 µM (active) and 24.1 µM (active); that for `CC(C)(S)[C@@H](N)C(=O)O` was “inactive”; that for `CNC[C@@H](O)[C@@H](O)[C@H](O)[C@H](O)CO` was “inactive”. As to `CCOC(=O)c1c(C)n(C)c2ccc(O)cc12`, the Potency entry is “inactive”.

As to `Cc1ccc(C)c(OCCCC(C)(C)C(=O)O)c1`, the Potency entry was “inactive”. The entry for `Oc1ccc(OCc2ccccc2)cc1` is “inactive”. The entry for `C=CCc1cc(OC)c(O)c(C(=O)NCCO)c1` is “inactive”. Regarding `S=c1nc[nH]c2nc[nH]c12`, the Potency result was “inactive”. `C[Se]CCC(N)C(=O)O` (stereo not given): the Potency result was “inactive”. The value for `CCOC(=O)C1=C[C@@H](OC(CC)CC)[C@H](NC(C)=O)[C@@H](N)C1` was “inactive”.

For `CC(C)c1ccc2oc3nc(N)c(C(=O)O)cc3c(=O)c2c1`, the Potency is 15.8 µM (active). As to `CCN(CC)C(=S)SSC(=S)N(CC)CC`, the Potency entry is “inactive”. With `CCCCN(CCCC)CCC(O)c1cc2c(Cl)cc(Cl)cc2c2cc(C(F)(F)F)ccc12` (stereo not given), the Potency result was “inactive”. The value for `CC(C)[N+]1(C)[C@@H]2CC[C@H]1CC(OC(=O)C(CO)c1ccccc1)C2` (stereo not given in full) was “inactive”. The entry for `CS(=O)(=O)OCCCCOS(C)(=O)=O` is “inactive”; for `N[C@@H](Cc1cc(I)c(Oc2cc(I)c(O)c(I)c2)c(I)c1)C(=O)O` it is “inactive”.

For `C[C@H](Cn1cnc2c(N)ncnc21)OCP(=O)(O)O`, the Potency entry was “inactive”.

`Cc1cc(=O)c2c(O)c3c(O)cc(=O)c4c3c3c(cc(O)c1c23)C(C)(C)C=4O`: the Potency entry is “inactive”. The value for `COc1ccccc1N1CCN(CCN(C(=O)C2CCCCC2)c2ccccn2)CC1` was “inactive”; that for `COc1cc(Nc2c(C#N)cnc3cc(OCCCN4CCN(C)CC4)c(OC)cc23)c(Cl)cc1Cl` was “inactive”; that for `CCC[C@@H]1C[C@@H](C(=O)N[C@@H]([C@H]2O[C@H](SC)[C@H](O)[C@@H](O)[C@H]2O)[C@@H](C)O)N(C)C1` was “inactive”. As for `O=C(O)c1cccc(-c2noc(-c3ccccc3F)n2)c1`, the Potency result is “inactive”.

For `CC(C)c1nc(CN(C)C(=O)N[C@H](C(=O)N[C@@H](Cc2ccccc2)C[C@H](O)[C@H](Cc2ccccc2)NC(=O)OCc2cncs2)C(C)C)cs1`, the Potency entry is “inactive”. The entry for `Cc1ccc(NC(=O)c2ccc(CN3CCN(C)CC3)cc2)cc1Nc1nccc(-c2cccnc2)n1` is “inactive”; for `CN(C)[C@@H](CCOc1cccc2ccccc12)c1ccccc1` it is “inactive”; for `C[C@]12CCC(=O)C=C1CC[C@@H]1[C@H]2[C@@H](O)C[C@@]2(C)[C@H]1CC[C@]2(O)C(=O)CO` it is “inactive”.

For the molecule `Cn1c(NCCN(CCO)CCCc2ccc([N+](=O)[O-])cc2)cc(=O)n(C)c1=O`, the Potency entry was “inactive”.

As for `O=P(O)(O)C(O)(Cn1ccnc1)P(=O)(O)O`, the Potency result is “inactive”. For `CC[C@]1(O)C[C@H]2CN(CCc3c([nH]c4ccccc34)[C@@](C(=O)OC)(c3cc4c(cc3OC)N(C=O)[C@H]3[C@@](O)(C(=O)OC)[C@H](OC(C)=O)[C@]5(CC)C=CCN6CC[C@]43[C@@H]65)C2)C1`, the Potency result is “inactive”. The entry for `O=C(OC1C[C@H]2CC[C@@H](C1)[N+]21CCCC1)C(O)(c1ccccc1)c1ccccc1` (stereo not given in full) is “inactive”; for `CCN(CC)CCOc1ccc(Cc2ccccc2)cc1` it is “inactive”; for `O=C1c2ccccc2-c2n[nH]c3cccc1c23` it is “inactive”. On to `COCCCN1CCC(NC(=O)c2cc(Cl)c(N)c3c2OCC3)CC1`, for which the Potency result was “inactive”. The figure for `Cc1nc(-c2ccc(OCC(C)C)c(C#N)c2)sc1C(=O)O` is 21.5 µM (active); for `CN1CCC(=C2c3ccccc3CCc3sccc32)CC1` it is “inactive”. Consider `CC(=O)Nc1ccc(O)cc1`, for which the Potency entry was “inactive”. Turning to `CCCOc1ccc2nc(NC(=O)OC)[nH]c2c1`, the Potency result was “inactive”. The entry for `COc1c2occc2cc2ccc(=O)oc12` is “inactive”.
